A selection: hits, their analogues and other compounds. The true share with any hit is near 5.7%.
hcDAF-12 act: activates DAF-12 receptor from parasite H. contortus; HEK293 hcDAF-12 lit1-tk-luc reporter, luminescence; 0% DMSO, 100% Δ7-dafachronic acid; activation, % at 6.8 µM; 370,000 compounds, 1.4% hits; AID 652067;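 active = activation above the mean of all tested compounds plus 3 SD, cut at about 5.5% in these data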
DAX1 inh-1: NR0B1 (DAX1) inhibition; P51843; HEK293 Gal4-DAX1 luciferase reporter, luminescence; inhibition, % at 6.75 µM; 340,000 compounds, 0.99% hits; AID 504766;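 active = inhibition above the mean over all tested compounds plus 3 SD, cut at about 4.2% in these data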;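 also: inhibition shows as a rise in luminescence from relieved DAX1 repression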
Target sequence (P51843 207-470 limits assumed): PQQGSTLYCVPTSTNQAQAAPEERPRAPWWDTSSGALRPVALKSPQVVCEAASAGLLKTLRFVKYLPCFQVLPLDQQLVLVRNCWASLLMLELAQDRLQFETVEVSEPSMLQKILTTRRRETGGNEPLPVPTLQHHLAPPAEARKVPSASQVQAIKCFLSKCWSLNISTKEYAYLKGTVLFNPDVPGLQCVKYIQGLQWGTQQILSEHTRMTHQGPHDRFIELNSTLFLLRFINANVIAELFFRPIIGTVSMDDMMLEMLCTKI
ssDAF12 agonist: activators of S. stercoralis DAF-12 nuclear receptor. HEK293 ssDAF-12/GRIP1 lit1-tk-luc reporter, luminescence; % of 3 µM dafachronic acid response. activation, % at 6.8 µM. 370,000 compounds, 1% hits. AID 652126;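 active = activation above the mean over all tested compounds plus 3 SD, cut at about 0.9% in these data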
DAX1 inh-2: DAX1 (NR0B1) inhibition, primary screen. 370,000 compounds, 1.1% hits. AID 652010. inhibition, % at 6.8 µM. HEK293T StAR-luciferase reporter, SF-1/DAX-1 repression relief;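 active = inhibition above the mean over all tested compounds plus 3 SD, cut at about 3.6% in these data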;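 also: higher inhibition means more luminescence from relief of DAX-1 repression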
hgDAF12 agonist: agonists of H. glycines DAF-12 nuclear receptor; AID 687014; HEK293 GAL4-hgDAF12 UAS-luciferase reporter, agonist luminescence; normalized to butyrate control; activation, % at 6.8 µM; 370,000 compounds, 1.8% hits;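 active = activation above a cutoff set at the mean of all screened compounds plus 3 SD, cut at about 10% in these data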
AHR act: human AHR activation; AHR-responsive luciferase reporter cells, luminescence; activation, % at 5 µM; P35869; 320,000 compounds, 2.5% hits; in the data active = activation above about 47%
AHR act cf: human AHR activation, confirmation | human cells, AHR-responsive luciferase reporter, luminescence | activation, % at 9 µM | shares compounds with AHR act | 2,300 compounds, 87% hits | AID 2845; in the data active = activation above about 49%;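 also: HepG2 hepatoma cells carrying a DRE-driven firefly luciferase reporter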
PXR counter: activates human PXR in AHR activator counter-screen; cell-based PXR reporter, luciferase luminescence; shares compounds with AHR act; 2,300 compounds, 88% hits; AID 434939; activation, % at 11.6 µM; in the data active = activation above about 11%;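 also: human hepatoma DPX-2 cells expressing full-length human PXR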
DAX1 inh confirm: confirmation of human DAX1 (NR0B1) inhibitors; shares compounds with DAX1 inh-2; HEK293T StAR-promoter luciferase reporter, SF-1/DAX-1 repression; inhibition, % at 6.8 µM; 2,400 compounds, 87% hits; AID 652134;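 active = inhibition above the average of every tested compound plus 3 SD, cut at about 3.8% in these data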;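 also: active compounds raise luminescence by relieving repression of the StAR reporter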
SF1 AF2mut Luc: nonselective inhibitor or artifact in SF-1 mutant DAX1 counter-screen. shares compounds with DAX1 inh-2. HEK293 StAR-luciferase, SF-1 AF2 mutant, luminescence. inhibition, % at 6.8 µM. 2,400 compounds, 78% hits;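 active = inhibition above the mean of all tested compounds plus 3 SD, cut at about 3% in these data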
LXR ag: activates human LXR-beta, counter-screen for hcDAF-12 agonists; shares compounds with hcDAF-12 act; HEK293 Gal4-LXR tk-luc reporter, luminescence, 24 h; normalized: DMSO 0%, positive control 100%; activation, % at 6.8 µM; 3,400 tested, under 10 active; AID 743027;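 active = mean percent activation of the reporter above a cutoff set as the average over tested compounds plus their standard deviation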
Target sequence (P55055 whole entry, looked up, the tested form may be a part): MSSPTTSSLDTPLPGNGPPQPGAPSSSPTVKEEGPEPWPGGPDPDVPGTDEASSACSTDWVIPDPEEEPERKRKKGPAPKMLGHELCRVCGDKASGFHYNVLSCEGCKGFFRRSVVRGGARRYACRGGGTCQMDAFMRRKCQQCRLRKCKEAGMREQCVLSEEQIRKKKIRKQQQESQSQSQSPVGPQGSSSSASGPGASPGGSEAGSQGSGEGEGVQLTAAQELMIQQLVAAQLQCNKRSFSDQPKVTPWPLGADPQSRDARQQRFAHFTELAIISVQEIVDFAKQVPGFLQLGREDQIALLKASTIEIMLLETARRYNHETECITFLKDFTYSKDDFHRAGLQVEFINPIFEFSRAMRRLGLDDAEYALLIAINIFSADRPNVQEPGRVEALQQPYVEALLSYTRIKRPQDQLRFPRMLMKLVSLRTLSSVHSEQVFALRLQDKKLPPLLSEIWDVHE
hcDAF12 conf: hcDAF-12 agonism, confirmation assay. activation, % at 6.8 µM. HEK293 hcDAF-12 lit1-tk-luc reporter, luminescence; % of Δ7-dafachronic acid response. 3,400 compounds, 61% hits. AID 743032. shares compounds with hcDAF-12 act;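 active = mean activation across triplicate tests above the threshold derived from the earlier primary screen, cut at about 5.5% in these data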
hgDAF12 conf: confirmation of H. glycines DAF-12 agonists | activation, % at 6.8 µM | 3,300 compounds, 80% hits | shares compounds with hgDAF12 agonist | HEK293 GAL4-hgDAF12 luciferase reporter, agonist mode; percent of butyrate response;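 active = mean activation over triplicate wells above the hit cutoff derived from the earlier primary screen, cut at about 11% in these data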
LXR ag 2: activates human LXR-beta, counter-screen for DAF-12 agonists. AID 743051. HEK293 Gal4-LXR luciferase reporter, 24 h. activation, % at 6.8 µM. 3,300 tested, under 10 active. shares compounds with hgDAF12 agonist;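 active = mean activation of the triplicate above a set limit carried over from the primary screen, none filed active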
Large screens that a line does not name were inactive (follow-up assays come after a bar, where shown).

O=C(Nc1ccc(N=Nc2ccccc2)cc1)c1ccc(Cl)cc1Cl	none
CCN(c1ccc(OC)cc1)S(=O)(=O)c1nnc(NC(=O)CC(C)C)s1	none
O=C1c2ccccc2C(=O)N1CCOc1ccccc1	hcDAF-12 act 6.9, ssDAF12 agonist 1.2, hgDAF12 agonist 13.6, AHR act 96.5 | AHR act cf 167.2 | PXR counter 21.3 | LXR ag inactive | hcDAF12 conf 8.8 | hgDAF12 conf 16.6 | LXR ag 2 inactive
Cc1cccc(N2C(=O)c3ccccc3C2=O)n1	none
O=C(Nc1nccs1)c1csc2c1CCCC2	hcDAF-12 act 7.2, hgDAF12 agonist 14.0, AHR act 84.2 | AHR act cf 121.1 | PXR counter 25.0 | LXR ag inactive | hcDAF12 conf inactive | hgDAF12 conf inactive | LXR ag 2 inactive
NNC(=O)c1ccc2nc(-c3ccc(Br)cc3)cn2c1	hgDAF12 agonist 15, AHR act 100 | AHR act cf 50 | PXR counter 21 | hgDAF12 conf 18 | LXR ag 2 inactive
O=C(Nc1ccc2c(c1)OCO2)c1ccc(Br)s1	hcDAF-12 act 13, ssDAF12 agonist 1.6, DAX1 inh-2 4.3, hgDAF12 agonist 25, AHR act 131 | AHR act cf 93 | PXR counter 25 | LXR ag inactive | hcDAF12 conf 15 | hgDAF12 conf 22 | LXR ag 2 inactive
CCOc1ccc(NC(=S)Nc2cc(C)[nH]n2)cc1	none
CC(=O)Nc1ccc2c(c1)C(=O)c1ccccc1C2=O	hcDAF-12 act 6.5, hgDAF12 agonist 14.3, AHR act 152.2 | AHR act cf 120.9 | PXR counter 34.9 | hgDAF12 conf 17.7 | LXR ag 2 inactive
O=C(Nc1ccc(Cl)cn1)c1ccccc1F	hcDAF-12 act 6.6, ssDAF12 agonist 1.2, hgDAF12 agonist 15.1, AHR act 147.8 | AHR act cf 77.4 | PXR counter 21.1 | LXR ag inactive | hcDAF12 conf 7.8 | hgDAF12 conf 17.7 | LXR ag 2 inactive
CN1C(=O)c2cc(NC(=O)Nc3ccccc3)ccc2OC[C@H]2O[C@@H](CC(=O)Nc3cc(F)ccc3F)CC[C@@H]21	none (no result: DAX1 inh-1, AHR act)
COC(=O)c1ccc2nc(-c3ccc(C)cc3)c(Cc3ccc(C)cc3)n2c1	none (no result: DAX1 inh-1, AHR act)
Cc1noc(/C=C/c2ccccn2)c1[N+](=O)[O-]	none
COc1cc(F)ccc1-c1cc(C(=O)Nc2ccc(C)c(NS(C)(=O)=O)c2)[nH]n1	none (no result: DAX1 inh-1, AHR act)
Cc1ccc(-c2cc(-c3cccc(F)c3)n[nH]2)c(O)c1	hcDAF-12 act 12.7, DAX1 inh-1 5.0, ssDAF12 agonist 2.5, DAX1 inh-2 4.2, hgDAF12 agonist 13.5, AHR act 126.0 | AHR act cf 141.8 | PXR counter 15.9 | LXR ag inactive | hcDAF12 conf 7.6 | hgDAF12 conf 16.9 | LXR ag 2 inactive
Brc1cccc(-c2n[nH]c(-c3ccccc3)n2)c1	hcDAF-12 act 12, ssDAF12 agonist 1.8, hgDAF12 agonist 14, AHR act 117 | AHR act cf 128 | PXR counter 15 | LXR ag inactive | hcDAF12 conf 9.6 | hgDAF12 conf 21 | LXR ag 2 inactive
Cn1c(C(=O)Nc2ccc3c(c2)OCO3)cc2sccc21	hcDAF-12 act 14, DAX1 inh-1 4.8, ssDAF12 agonist 2.5, DAX1 inh-2 5.5, hgDAF12 agonist 17, AHR act 89 | AHR act cf 139 | PXR counter 109 | DAX1 inh confirm 11 | SF1 AF2mut Luc 7.0 | LXR ag inactive | hcDAF12 conf 16 | hgDAF12 conf 19 | LXR ag 2 inactive
Cc1cc(C)n2nc(C(=O)Nc3ccc4c(c3)OCO4)nc2n1	none
COc1ccc(/C=N/n2cncn2)cc1Cn1cc([N+](=O)[O-])cn1	none (no result: DAX1 inh-1)
Cc1sc2ncnc(NCc3cccs3)c2c1C	none
Nc1nc(Nc2cccc(F)c2)nc2ccccc12	hcDAF-12 act 6.1, hgDAF12 agonist 14, AHR act 83 | AHR act cf 75 | PXR counter 35 | hgDAF12 conf 16 | LXR ag 2 inactive
CC1CC(=O)Nc2ccccc2N1 (stereo unspecified)	none (no result: AHR act)
COc1ccc(C#Cc2c(-c3ccc(OC)cc3)oc3ccc(-c4ccc(OC)cc4)cc23)cc1	none
Cc1ccc(-c2cc(-c3ccccc3C)[nH]n2)c(O)c1	hcDAF-12 act 6.8, hgDAF12 agonist 13.9, AHR act 101.5 | AHR act cf 136.0 | PXR counter 18.1 | LXR ag inactive | hcDAF12 conf inactive | hgDAF12 conf 16.6 | LXR ag 2 inactive
O=C(Nc1ccc(Cl)cc1)c1ccc2nsnc2c1	hgDAF12 agonist 18.4, AHR act 85.3 | AHR act cf 142.7 | PXR counter 11.9 | hgDAF12 conf 15.3 | LXR ag 2 inactive
Nc1cccc2c1C(=O)N(CCOc1ccc(F)cc1)C2=O	hcDAF-12 act 10.5, hgDAF12 agonist 16.8, AHR act 97.7 | AHR act cf 86.7 | PXR counter 28.6 | LXR ag inactive | hcDAF12 conf 9.3 | hgDAF12 conf 17.6 | LXR ag 2 inactive
COc1cc(N)ccc1NC(=O)c1cc2ccccc2o1	hgDAF12 agonist 17.4, AHR act 107.1 | AHR act cf 140.7 | PXR counter 12.5 | hgDAF12 conf inactive | LXR ag 2 inactive
